Among the data in PubChem BioAssay (NCI) are growth values, retold here.

Compounds without any hit were thinned out: in the full panel of roughly 83,000, 20% have a hit.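 96-well plates, one dose, 48 hours. Percent growth reported; active if below 10.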 Values without a mark were called inactive. Calls of active or inactive are those of the source.

For the assay, the system named is MDA-MB-468 breast. The assay is described as follows: NCI-60 one-dose screen, 48 h (100 = growth as untreated, 0 = no growth, -100 = all killed). The settings on record: 10 µM unless noted.
Consider `CN(C)CCCn1c2c(c3ccc(N4CCNCC4)cc3c1=O)C(=O)c1ccccc1-2`, for which the growth is -17.2% (active).
Consider `C/C(=C\c1csc(C)n1)[C@@H]1C[C@@H]2O[C@]2(C)CCC[C@H](C)[C@H](O)[C@@H](C)C(=O)C(C)(C)[C@@H](O)CC(=O)N1`, for which the growth was 22.4%.
The result for `CCCCS(=O)(=O)c1cc(Nc2ccc(O)c3c2C(=O)c2ccccc2C3=O)ccc1C` reads 76.4%; that for `N#CC1=C(N)Oc2cc(N)ccc2C1c1cccnc1` (stereo not given), 97.9%; that for `CS(=O)(=O)CCNCc1ccc(-c2ccc3ncnc(Nc4ccc(OCc5cccc(F)c5)c(Cl)c4)c3c2)o1`, -56.5% (active).
For `NC(N)=N/N=C(/c1ccccc1)c1ccc(F)cc1` the value was 14.9%; for `N=c1sc(Cc2ccc(Cl)cc2)cn1CC(=O)c1ccc(F)cc1`, 84.7%; for `Cc1c(C)c2c(c(C)c1NC(=O)CCCCCCC(=O)O)CCC(C)(CCCC(C)CCCC(C)CCCC(C)C)O2` (stereo not given), 90.1%.
The result for `C=C1C(=O)O[C@@H]2[C@@H]3O[C@@](C)(CC/C=C(\C)CCC[C@@H]2C)[C@H](O)C[C@@H]13` reads -24.9% (active); that for `Cc1cc(C(=O)NN)c(C#N)c(=O)[nH]1`, 122%.
As to `COc1ccc(C(c2cc(OC)c(OC)c(OC)c2)n2ccnc2)cc1O` (stereo not given), the growth was 15.6%.
For `COc1ccc(/C(=C\c2ccc3c(c2)OCO3)C(=O)Nc2nc3ccccc3s2)cc1` the value was 114%; for `COCCN(C(=O)c1ccc(F)cc1F)c1c(N)n(Cc2ccccc2)c(=O)[nH]c1=O`, 87.8%.
As to `C[C@H](CCC(=O)NCc1ccc(C(=O)Nc2ccccc2N)cc1)[C@H]1CC[C@H]2[C@@H]3[C@@H](O)C[C@@H]4C[C@H](O)CC[C@]4(C)[C@H]3CC[C@]12C`, the growth was 71.2%.
The result for `CCC1(C)OC(=O)NC1=O` (stereo not given) reads 107%.
The result for `COc1ccc(/C(=N\N)C(=O)c2ccccc2)cc1` (tested in a mixture with another compound) reads 89%; that for `COc1cc(OC)c(S(N)(=O)=O)cc1C(=O)/C=C/c1ccccc1`, -43.4% (active).
The result for `COC(=O)c1ccc2c(c1)nc(-c1ccc(O)c(OC)c1)n2-c1cc(C(C)(C)C)[nH]n1` reads 104%; that for `CCC/C=C(/C(C)=O)C(=O)OCC`, 88.3%.
As to `Cn1ccnc1C(=O)/C=C/c1ccc(C(=O)Nc2ccc(S(F)(F)(F)(F)F)cc2)cc1`, the growth was 14.5%.
As to `O=[N+]([O-])c1cc(S(=O)(=O)c2ccc(F)c([N+](=O)[O-])c2)ccc1F`, the growth was 88.4%.
With `Cc1nc(NC(=S)Nc2ccc(F)cc2)sc1C(=O)NNC(=S)Nc1ccc(F)cc1`, the growth was 44.6%.
The result for `COc1ccc(CNc2nccnn2)cc1` reads 88%.
The result for `O=S(=O)(c1ccc(NC(=S)NCc2cccnc2)cc1)N1CCCCC1` reads 72.3%; that for `Clc1ccc(OCc2nc(-c3ccccc3)n[nH]2)c(Cl)c1`, 99.1%.
For `CCOC(=O)c1c2c(n3ccc(NC(=O)OC(C)(C)C)cc13)C(=O)c1ncccc1C2=O` the value was -29% (active).
Take `Cc1ccc(NC(=O)C2CCC(CN3CCN(C)CC3)CC2)cc1Nc1nccc(-c2cccnc2)n1` (stereo not given): the growth was 94.8%.
For `CC(C)(C)c1ccc(CC(=O)Nc2sc3c(c2C(N)=O)CCC(=O)C3)cc1` the value was -13.9% (active); for `O=S(=O)(NCCNc1cc(-c2c(-c3cccc(O)c3)nc3sccn23)ccn1)c1ccc(C(F)(F)F)cc1`, 30.7%.
For the compound `N#Cc1ccc(C(F)(F)F)nc1N1CCC(C(=O)Nc2ccc(Cl)cc2)CC1`, the growth is 69.2%.
For the compound `O=C(Nc1cccc(-c2ccc(Cl)c(C(F)(F)F)c2)c1)C1CCN(Cc2cccc3cccnc23)CC1`, the growth is -5.03% (active).
For the compound `Clc1ccc(-c2csc(Nc3cccc(Nc4csc(-c5ccc(Cl)cc5)n4)c3)n2)cc1`, the growth was 77%.
The result for `CS(=O)(=O)c1ccc(-c2cnc3ccc(-c4cccc(S(C)(=O)=O)c4)nn23)cc1` reads 6.54% (active).
The result for `C[N+](C)(C)CCCCCCCCCC[N+](C)(C)C` reads 79.6%; that for `COc1ccc(-c2cc(-c3cc(OC)ccc3OC)nc(SCC(C)=O)c2C#N)cc1`, 56.2%.
As for `COc1ccc2nc(SCC(=O)Nc3ccccc3C)[nH]c2c1`, the growth is 98%.
For `O=C(CCn1cnc2c(cc(-c3ccccc3)n2-c2ccccc2)c1=O)Nc1ccc(F)cc1` the value was 78%; for `Oc1ccc(-c2cnc(-c3ccccc3)[nH]2)c(O)c1`, 109%; for `Cc1ccc(S(=O)(=O)N(c2ccc(Cl)cc2)c2ccc(Br)cc2C(=O)O)cc1`, 95.9%.
For `COc1ccc(NC(=O)Cn2c(=O)sc3c(-c4ccc(Cl)cc4)cc(-c4ccc(Cl)cc4)nc32)cc1` the value was 114%.
